Reference: the supplement of paper PMC7411640
Where a name gives a salt, the structure may show the parent alone.

System: MDA-MB-468
Experiment: phospho-S6 immunofluorescence (DAPI-normalised), per-plate z-score; higher = higher phospho-S6 signal (less pathway suppression)
Conditions: 24 h
Method: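 GPCR-targeted compound library (MedChemExpress HY-L006) tested on MDA-MB-468 PTEN-null TNBC cells in 384-well plates at 0.1, 1 or 10 uM, combined with vehicle, GDC0941 450 nM or lapatinib 1 uM, for 24 h. Phospho-S6 (S240/244) immunofluorescence normalised to DAPI and expressed as a per-plate z-score; values are the mean of biological triplicates.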

Compound	phospho-S6 immunofluorescence (z-score) (co-treatment: GDC0941 450 nM)	phospho-S6 immunofluorescence (z-score) (co-treatment: lapatinib 1 uM)	phospho-S6 immunofluorescence (z-score) (co-treatment: vehicle)
CN(C)CC/C=C1/c2ccccc2Sc2ccc(Cl)cc21 [Chlorprothixene] (compound 10 µM)	0.1	-3.66	0.41
COc1ccc(C2CC(c3ccccc3)=NN2c2ccc(S(N)(=O)=O)cc2)cc1 (configuration not stated) (compound 10 µM)	-3.22	-0.2	-6.71
CCOc1nc2cccc(C(=O)O)c2n1Cc1ccc(-c2ccccc2-c2noc(=O)[nH]2)cc1 [Azilsartan] (compound 10 µM)	-0.76	0.26	-0.54
CN(C)CCC(c1ccccc1)c1ccccn1 (configuration not stated) [Pheniramine (Maleate)] (compound 10 µM)	0.09	0.78	-0.37
CN1CCN(CCc2ccc(Cl)c(Cl)c2)CC1 [BD1063 (dhydrochloride)] (compound 10 µM)	0.51	-1.56	-0.49
CN(C)C(=O)N[C@H]1CC[C@H](CCN2CCN(c3cccc(Cl)c3Cl)CC2)CC1 [Cariprazine (hydrochloride)] (compound 10 µM)	0.26	-1.23	1.3
Cc1cc(Cn2cnc3c2CC(C(=O)O)N(C(=O)C(c2ccccc2)c2ccccc2)C3)ccc1N(C)C (configuration not stated) (compound 10 µM)	-0.71	0.17	0.29
CC(C)(Cc1nc(-c2ccc(O)cn2)no1)C(=O)NC1=C(C(=O)O)CCCC1 (compound 10 µM)	0.73	0.37	1.12
CCCNS(=O)(=O)Nc1ncnc(OCCOc2ncc(Br)cn2)c1-c1ccc(Br)cc1 [Macitentan] (compound 10 µM)	0.32	0.71	-0.16
